The values that follow come from PubChem BioAssay (NCATS).

Several values for one entry are separate records, joined by “and”; a condition that tells them apart may be missing. Identical values can stand only once. Records with an inconclusive call do not appear. A number with no mark means an inactive call. Activity calls are given as the source filed them. Calls follow the shape of the dose curve; as a rule, active = well fitted curve in the direction sought with a large enough effect; inconclusive = small, poorly fitted or top-dose-only effect, or another doubt; inactive = no such curve, though single readings can be large; an effect the other way counts as inactive or inconclusive.

Assay [1] can be described thus: Viability qHTS for spleen associated tyrosine kinase inhibitor (SYKi) drug resistant MV4-11 cells (AID 1963824). Also: nearly all actives have a fitted effect of over 35% in size. The essentials:
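CellTiter-Glo luminescence, read 10 min after reagent addition, reports viability after a 72 hr compound exposure. Cells are an MV4-11 line made resistant to SYK inhibition, seeded at 500 per well onto compound-containing plates.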
(In qHTS, concentration-response curves come from the screen itself.)

Assay [2] is described as follows: Cellular viability qHTS for adrenocortical cancer (ACC) cell line SW-13 (AID 1963989). Also: nearly all actives have a fitted effect of over 65% in size.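 As to activity (max response): cells grown in serum-free medium with ITS supplement; % is scaled to controls: 0 for no effect and ±100 for the full control effect.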 The note with it: SW-13 ACC cells viability, CellTiter-Glo, 48 h; activity (max response): hits give low values. The gist of the method:
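Compound titrations (up to 46 uM final, in DMSO) were applied to SW-13 cells for 48 h at 37C/5% CO2. Reading used CellTiter-Glo after 20 min at room temperature; fitted curves yielded IC50 and efficacy.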

Assay [3] is described as follows: Cellular viability qHTS for adrenocortical cancer (ACC) cell line NCI-H295R (AID 1963990). Also: nearly all actives have a fitted effect of over 60% in size.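 As to activity change, negative = viability loss: 0% = DMSO only wells and -100% = full killing with cytotoxic reference compound.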 The gist of the method:
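Readout: CellTiter-Glo luminescence, 20 min RT. Exposure: 48 h, 37C/5% CO2. Cells: NCI-H295R, ITS-DMEM serum-free. Range: up to 46 uM. Analysis: 4PL fit, IC50 plus efficacy.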
Potency is read from the fitted curve at half-maximal effect.

With `Cn1cc(-c2c[nH]c3ncnc(N4CCOCC4)c23)cn1`, the Potency in assay [1] was 14.8 µM (active). For the same molecule, in assay [2], the activity (max response) is 0.0559%. Moreover, in assay [3], the Potency entry was “inactive”.
`CC(C)=CCC/C(C)=C/CC/C(C)=C/C(=O)OCC(=O)[C@@]1(O)CC[C@H]2[C@@H]3CCC4=CC(=O)C=C[C@]4(C)[C@H]3[C@@H](O)C[C@@]21C`: in assay [1], the Potency was 9.44 µM (active). The activity (max response) in assay [2] is 9.99%. For the same molecule, the Potency result in assay [3] is “inactive”.
The matching figures for `Nc1c(I)cc(I)c(C(=O)N(CCC(=O)O)c2ccccc2)c1I`: “inactive”, -3.73% and “inactive”.
Consider `CC(C)(CNC(=O)c1cccc(-c2noc(C(F)(F)F)n2)c1)c1coc(-c2ccccc2)n1`, for which the Potency in assay [1] is 14.8 µM (active). Further, the Potency entry in assay [3] is “inactive”.
`CC1CCC(n2c3cnccc3c3cnc(Nc4ccc5c(n4)CCN(C(=O)CO)C5)nc32)CC1` (stereo not drawn): the Potency in assay [1] was 164 nM (active) and 170 nM (active). For the same molecule, in assay [2], the activity (max response) was -7.81%. In assay [3], the activity change, negative = viability loss is 3.35% [at 9.17 µM].
In the case of `O=C(c1ccc(NS(=O)(=O)c2cccc3cccnc23)cc1)N1CCN(CC2CC2)CC1`, the Potency result in assay [1] and in assay [3] was “inactive” throughout. Further, the activity (max response) in assay [2] was -19.6%.
With `C/C=C(/C(=C/C)c1ccc(O)cc1)c1ccc(O)cc1`, the Potency in assay [1] was 14.8 µM (active); in assay [2] it was 14.1 µM (active); in assay [3], 23.1 µM (active) and 6.31 µM (active).
Regarding `CNC(=O)Cn1cc(-c2ccc3c(c2)C(F)CC32NC(=O)N(CC(=O)N(Cc3ccc(F)cc3)[C@@H](C)C(F)(F)F)C2=O)cn1` (stereo partly drawn), the Potency in assay [1] is 0.132 µM (active). For the same molecule, the activity (max response) in assay [2] is 8.67%. In addition, the Potency result in assay [3] was “inactive”.
With `CC(=O)c1ccc2c(c1)c1cc(C(C)=O)ccc1n2CCNC(C)C`, the Potency in assay [1] was 0.525 µM (active); in assay [2] it was 1.58 µM (active); in assay [3] it was 1.58 µM (active).
Take `Nc1ccc(C(=O)N2CC3CC(CN(Cc4ccccc4)C3)C2)cc1`: the Potency entry in assay [1] and in assay [3] was “inactive” each time. In addition, the activity (max response) in assay [2] was 7.04%.
In the case of `CN1Cc2c(N)cccc2C(c2ccccc2)C1` (stereo not drawn), the Potency result in assay [1] and in assay [3] was “inactive” each time. Further, the activity (max response) in assay [2] is -0.946%.
`NS(=O)(=O)c1cc2c(cc1C(F)(F)F)NC(Cc1ccccc1)NS2(=O)=O` (stereo not drawn): the Potency entry in assay [1] and in assay [3] was “inactive” throughout. The activity (max response) in assay [2] is 1.49%.
Turning to `CCOC(=O)N[C@@H]1CC[C@@H]2[C@@H](C1)C[C@H]1C(=O)O[C@H](C)[C@H]1[C@H]2/C=C/c1ccc(-c2cccc(F)c2)cn1`, in assay [1], the Potency is 13.2 µM (active). The activity (max response) in assay [2] was -18%. Further, in assay [3], the Potency result is “inactive”.
Take `CC1(C)O[C@@H]2C[C@H]3[C@@H]4CCC5=CC(=O)CC[C@]5(C)[C@@]4(F)[C@@H](O)C[C@]3(C)[C@]2(C(=O)CCl)O1`: in assay [1], the Potency was 18.8 µM (active). Moreover, in assay [2], the activity (max response) is 9.64%. Further, the Potency entry in assay [3] is “inactive”.
Take `CC1=C(/C=C/C(C)=C/C=C/C(C)=C\C(=O)O)C(C)(C)CCC1`: the Potency in assay [1] is 6.61 µM (active). In addition, in assay [2], the activity (max response) is -0.514%. Moreover, in assay [3], the Potency result is “inactive”.
With `CNCc1ccc(-c2cc(-c3nc(-c4ccc(S(=O)(=O)C(C)C)cc4)cnc3N)on2)cc1`, the results for the Potency in assay [1], in assay [2] and in assay [3] were 0.326 µM (active), 3.98 µM (active) and 0.316 µM (active), respectively.
With `CCCCCCCCCCCCCCCC(=O)O`, the Potency result in assay [1] and in assay [3] was “inactive” each time. The activity (max response) in assay [2] was 8.9%.
With `C[C@H]1CNCCCN1S(=O)(=O)c1cccc2cncc(F)c12`, the Potency entry in assay [1] and in assay [3] was “inactive” each time. The activity (max response) in assay [2] is -17.2%.
Consider `CCOC(=O)NNc1nncc2ccccc12`, for which the Potency result in assay [1] and in assay [3] was “inactive” in each case. Further, in assay [2], the activity (max response) was 4.25%.
For the molecule `CC(=O)[C@H]1CC[C@H]2[C@@H]3C[C@H](C)C4=CC(=O)CC[C@]4(C)[C@H]3[C@@H](O)C[C@]12C`, in assay [1], the Potency was 23.7 µM (active). Moreover, the activity (max response) in assay [2] is 8.53%. Moreover, the Potency entry in assay [3] was “inactive”.
With `CS(=O)(=O)N1CCN(Cc2cc3nc(-c4cccc5[nH]ncc45)nc(N4CCOCC4)c3s2)CC1`, the Potency is 461 nM (active) and 2.09 µM (active) in assay [1]; 17.8 µM (active) in assay [2]; 2.24 µM (active) in assay [3].
As for `O=C(Nc1ccc(Cl)cc1)Nc1ccc(Cl)c(C(F)(F)F)c1`, the Potency is 7.5 µM (active) in assay [1], 2.91 µM (active) in assay [2] and 1.84 µM (active) in assay [3].
Turning to `Cc1ccc(-c2nn(C(C)(C)CNC(=O)c3ccncc3)c3ncnc(N)c23)cc1`, the Potency in assay [1] is 6.61 µM (active); in assay [2], 8.91 µM (active); in assay [3], 8.91 µM (active).
In the case of `Cc1[nH]cnc1-c1ccc(Cl)cc1`, the Potency result in assay [1] and in assay [3] was “inactive” each time. In addition, the activity (max response) in assay [2] is 8.54%.
With `Cc1ccc(O)cc1`, the Potency entry in assay [1] and in assay [3] was “inactive” each time. For the same molecule, the activity (max response) in assay [2] was 11.5%.
As to `CCc1nnc(NS(=O)(=O)c2ccc(N)cc2)s1`, the Potency result in assay [1] and in assay [3] was “inactive” throughout. Also, the activity (max response) in assay [2] is 4.19%.
On to `CC(C)(C)CC(C)(C)c1ccc(O)c(Cc2ccc(Cl)cc2Cl)c1`, for which the Potency in assay [1] was 15 µM (active); in assay [2] it was 16.4 µM (active); in assay [3], 5.8 µM (active).
Turning to `C=C[C@H]1CN2CCC1C[C@@H]2C(O)c1ccnc2ccc(OC)cc12` (stereo partly drawn), the Potency in assay [1] was 14.8 µM (active). The activity (max response) in assay [2] is 3.34%. Further, in assay [3], the Potency result was “inactive”.
